Results published in PubChem BioAssay.
Calls of active or inactive are those of the source.

Columns and labels:
[1] = system: Plasmodium falciparum Sir2 (PF13_0152, Sir2A); assay: Plasmodium falciparum Sir2A binding compounds – biochemical, small-molecule microarray, 635 nm fluorescence, primary screen (AID 1098); details: fluorescence 635 nm, higher = more signal;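 further: score merges spot fluorescence intensity with its signal-to-noise ratio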
[2] = probe aDKK1 binding to arrayed compounds – biochemical, biotinylated probe, 635/667 nm fluorescence, primary screen (AID 1099); details: small-molecule microarray, higher = more signal;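 further: score merges 667nm spot fluorescence with signal to noise across triplicate slides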
[3] = probe aCHRDL2 binding to arrayed compounds – biochemical, biotinylated probe, 635/667 nm fluorescence, primary screen (AID 1100); details: small-molecule microarray, higher = more signal
[4] = change in splice reporter luminescence, either direction, cell-based, HEK293, spliceosome inhibition project, primary screen (AID 1101); details: HEK293 splicing luciferase reporter, 24 h, higher = more signal, called active from +8 up or from −8 down;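 further: HEK293 cells carrying a splicing-competent luciferase reporter gene; test concentration not given here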
[5] = target: Fibroblast growth factor 10 (Homo sapiens) (UniProt O15520); assay: compounds binding fibroblast growth factor 10 – biochemical, small-molecule microarray, 635 nm fluorescence, primary screen (AID 1102); details: FGF10 binding, fluorescence 635 nm, higher = more signal
Fibroblast growth factor 10 (Homo sapiens), sequence (O15520 whole entry, looked up): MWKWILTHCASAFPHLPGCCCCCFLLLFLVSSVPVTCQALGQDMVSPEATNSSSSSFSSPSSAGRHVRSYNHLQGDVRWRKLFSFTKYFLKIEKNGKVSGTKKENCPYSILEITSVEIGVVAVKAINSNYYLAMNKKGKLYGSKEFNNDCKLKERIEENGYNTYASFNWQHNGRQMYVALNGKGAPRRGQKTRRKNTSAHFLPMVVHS

[6] = system: glycogen synthase kinase-3 (GSK3A per assay name; protocol says GSK3B); assay: compounds binding glycogen synthase kinase-3 – biochemical, small-molecule microarray, 635 nm fluorescence, GSK3A, primary screen (AID 1103); details: fluorescence 635 nm, higher = more signal; further: the record names both GSK3A and GSK3B
[7] = target: Epidermal growth factor receptor (Homo sapiens) (UniProt P00533); assay: compounds binding epidermal growth factor receptor – biochemical, small-molecule microarray, 635 nm fluorescence, primary screen (AID 1104); details: EGFR binding, higher = more signal;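 further: score merges 667 nm emission intensity with spot signal to noise over triplicate slides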
Epidermal growth factor receptor (Homo sapiens), sequence (P00533 whole entry, looked up): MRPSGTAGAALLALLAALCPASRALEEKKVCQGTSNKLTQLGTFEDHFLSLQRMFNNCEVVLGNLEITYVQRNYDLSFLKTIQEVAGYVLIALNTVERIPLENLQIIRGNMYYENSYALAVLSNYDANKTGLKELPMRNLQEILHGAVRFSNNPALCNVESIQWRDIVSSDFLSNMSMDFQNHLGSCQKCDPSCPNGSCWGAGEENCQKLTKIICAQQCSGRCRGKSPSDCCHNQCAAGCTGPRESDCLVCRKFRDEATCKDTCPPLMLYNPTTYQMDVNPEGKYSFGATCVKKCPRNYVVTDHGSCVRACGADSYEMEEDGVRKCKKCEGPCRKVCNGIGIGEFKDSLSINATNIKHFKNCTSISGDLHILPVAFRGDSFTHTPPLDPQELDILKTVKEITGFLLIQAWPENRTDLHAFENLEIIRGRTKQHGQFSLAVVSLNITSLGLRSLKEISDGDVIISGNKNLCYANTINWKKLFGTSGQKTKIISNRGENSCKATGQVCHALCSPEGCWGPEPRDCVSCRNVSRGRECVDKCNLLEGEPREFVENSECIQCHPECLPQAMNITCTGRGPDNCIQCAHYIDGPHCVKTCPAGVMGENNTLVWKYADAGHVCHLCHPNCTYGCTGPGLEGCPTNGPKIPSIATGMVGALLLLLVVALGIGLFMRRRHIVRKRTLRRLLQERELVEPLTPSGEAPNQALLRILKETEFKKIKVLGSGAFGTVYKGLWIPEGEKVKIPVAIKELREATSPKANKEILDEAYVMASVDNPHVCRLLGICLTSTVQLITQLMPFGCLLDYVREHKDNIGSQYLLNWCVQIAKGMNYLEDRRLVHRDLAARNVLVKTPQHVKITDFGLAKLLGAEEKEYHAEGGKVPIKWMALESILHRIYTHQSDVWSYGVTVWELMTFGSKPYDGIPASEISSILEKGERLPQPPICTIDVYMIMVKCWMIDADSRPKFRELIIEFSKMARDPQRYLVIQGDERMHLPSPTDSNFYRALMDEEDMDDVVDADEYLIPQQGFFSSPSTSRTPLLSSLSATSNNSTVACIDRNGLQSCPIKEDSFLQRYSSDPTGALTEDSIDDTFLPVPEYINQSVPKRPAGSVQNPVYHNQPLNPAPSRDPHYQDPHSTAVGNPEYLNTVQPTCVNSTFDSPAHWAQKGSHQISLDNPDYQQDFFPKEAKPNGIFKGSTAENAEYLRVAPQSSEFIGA

[8] = target: Follistatin-related protein 3 (Homo sapiens) (UniProt O95633); assay: compounds binding follistatin-related protein 3 – biochemical, small-molecule microarray, 635 nm fluorescence, primary screen (AID 1105); details: FSTL3 binding, higher = more signal;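 further: score merges emission near 667 nm and signal to noise per printed spot across three slides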
Follistatin-related protein 3 (Homo sapiens), sequence (O95633 whole entry, looked up): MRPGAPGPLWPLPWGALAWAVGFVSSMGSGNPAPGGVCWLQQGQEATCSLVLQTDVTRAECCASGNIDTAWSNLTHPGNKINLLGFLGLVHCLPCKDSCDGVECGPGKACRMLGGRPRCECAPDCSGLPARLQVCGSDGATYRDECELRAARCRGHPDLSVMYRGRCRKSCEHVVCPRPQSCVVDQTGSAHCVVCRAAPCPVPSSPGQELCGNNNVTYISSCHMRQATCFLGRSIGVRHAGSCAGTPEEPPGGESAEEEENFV

[9] = target: Dickkopf-related protein 1 (Homo sapiens) (UniProt O94907); assay: small molecules binding DKK1 protein – biochemical, small-molecule microarray, 635 nm fluorescence scan, primary screen (AID 1106); details: higher = more signal;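 further: score merges emission near 667 nm with signal to noise over three replicate slides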
Dickkopf-related protein 1 (Homo sapiens), sequence (O94907 whole entry, looked up): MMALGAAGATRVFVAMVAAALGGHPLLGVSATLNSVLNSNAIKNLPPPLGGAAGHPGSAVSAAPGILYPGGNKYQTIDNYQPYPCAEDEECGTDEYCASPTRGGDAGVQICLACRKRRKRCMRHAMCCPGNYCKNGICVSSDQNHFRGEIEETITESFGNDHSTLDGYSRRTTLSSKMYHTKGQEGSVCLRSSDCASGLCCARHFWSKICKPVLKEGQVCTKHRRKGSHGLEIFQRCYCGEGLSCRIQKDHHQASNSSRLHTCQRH

[10] = system: Inhibin beta A chain (activin A); assay: small molecules binding activin A – biochemical, small-molecule microarray, 635 nm fluorescence scan, primary screen (AID 1107); details: INHBA, higher = more signal;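 further: mouse activin A protein probed at 4.33 µg/mL on printed slides; score merges bound-protein fluorescence near 667 nm with spot signal-to-noise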
[11] = system: Human papillomavirus type 1a protein E7 (residues 44-93); assay: small molecules binding HPV E7 44-93 – biochemical, small-molecule microarray, residues 44-93, 635 nm fluorescence, primary screen (AID 1108); details: fluorescence 635 nm, higher = more signal;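 further: E7 fragment applied at 1 µg/mL in TBST for 1 h at 4 C; score combines spot fluorescence with its signal to noise ratio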
[12] = hepatitis C replication reporter changes, two-sided – Huh7 cells, luciferase reporter, HCV replication inhibitor project, primary screen (AID 1109); details: Huh7 HCV replicon luciferase reporter, 48 h; higher = more signal;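 further: huh7 hepatoma cells harbouring a luciferase neomycin HCV replicon reporter; luciferase luminescence as measure of HCV replicon replication; test concentration not given here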
[13] = target: Left-right determination factor 2 (Homo sapiens) (UniProt O00292); assay: small molecules binding LEFTY2 protein – biochemical, small-molecule microarray, 635 nm fluorescence scan, primary screen (AID 1110); details: higher = more signal
Left-right determination factor 2 (Homo sapiens), sequence (O00292 whole entry, looked up): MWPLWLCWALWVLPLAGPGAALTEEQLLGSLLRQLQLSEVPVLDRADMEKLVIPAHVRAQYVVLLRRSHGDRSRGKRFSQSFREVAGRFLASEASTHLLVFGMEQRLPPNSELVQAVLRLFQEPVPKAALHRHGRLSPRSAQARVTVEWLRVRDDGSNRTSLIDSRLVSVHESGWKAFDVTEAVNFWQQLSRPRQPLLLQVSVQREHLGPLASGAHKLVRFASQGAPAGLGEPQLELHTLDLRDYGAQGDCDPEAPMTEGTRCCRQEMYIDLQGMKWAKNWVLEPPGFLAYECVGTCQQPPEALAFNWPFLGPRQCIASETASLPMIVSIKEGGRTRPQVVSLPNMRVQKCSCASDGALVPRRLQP

[14] = target: Calmodulin-1 (Homo sapiens) (UniProt P0DP23); assay: small molecules binding calmodulin-1 with EGTA – biochemical, small-molecule microarray, Cy5-labelled CALM1, profiling panel (AID 1111); details: Cy5-CALM1 binding fluorescence, higher = more signal;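 further: labelled calmodulin applied in Tris saline Tween buffer holding calcium plus EGTA and DTT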
[15] = target: Calmodulin-1 (Homo sapiens) (UniProt P0DP23); assay: small molecules binding Ca-loaded calmodulin-1 – biochemical, small-molecule microarray, Cy5-labelled CALM1, plus calcium, artefact control for SMM control-protein annotation, profiling panel (AID 1112); details: Cy5-CALM1 binding fluorescence, higher = more signal;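 further: score merges spot fluorescence with signal to noise from triplicate slides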
[16] = probe aWnt5a binding to arrayed compounds – biochemical, biotinylated probe, 635/667 nm fluorescence, primary screen (AID 1113); details: small-molecule microarray, higher = more signal;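 further: score merges 667 nm fluorescence intensity with signal-to-noise per printed feature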
[17] = probe aShh binding to arrayed compounds – biochemical, biotinylated probe, 635/667 nm fluorescence, primary screen (AID 1114); details: small-molecule microarray, higher = more signal;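 further: probe is biotin-labelled aShh protein from a stem cell growth factor screen; measures binding of labelled protein to compounds printed on the slide; score merges feature fluorescence at 667 nm with signal-to-noise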
[18] = probe aNog binding to arrayed compounds – biochemical, biotinylated probe, 635/667 nm fluorescence, primary screen (AID 1115); details: small-molecule microarray, higher = more signal;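 further: probe is biotinylated aNog protein used at 0.15 µg/mL for 1 h at 4 C; z-score combines 667 nm fluorescence of each spot with its signal to noise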
[19] = target: Torsin-1A-interacting protein 1 (Homo sapiens) (UniProt Q5JTV8); assay: compound microarray binding of lysate hLAP1 – cell lysate, small-molecule microarray, COS7 lysate, 635/667 nm fluorescence, primary screen (AID 1116); details: 635 nm fluorescence, higher = more signal
Torsin-1A-interacting protein 1 (Homo sapiens), sequence (Q5JTV8 whole entry, looked up): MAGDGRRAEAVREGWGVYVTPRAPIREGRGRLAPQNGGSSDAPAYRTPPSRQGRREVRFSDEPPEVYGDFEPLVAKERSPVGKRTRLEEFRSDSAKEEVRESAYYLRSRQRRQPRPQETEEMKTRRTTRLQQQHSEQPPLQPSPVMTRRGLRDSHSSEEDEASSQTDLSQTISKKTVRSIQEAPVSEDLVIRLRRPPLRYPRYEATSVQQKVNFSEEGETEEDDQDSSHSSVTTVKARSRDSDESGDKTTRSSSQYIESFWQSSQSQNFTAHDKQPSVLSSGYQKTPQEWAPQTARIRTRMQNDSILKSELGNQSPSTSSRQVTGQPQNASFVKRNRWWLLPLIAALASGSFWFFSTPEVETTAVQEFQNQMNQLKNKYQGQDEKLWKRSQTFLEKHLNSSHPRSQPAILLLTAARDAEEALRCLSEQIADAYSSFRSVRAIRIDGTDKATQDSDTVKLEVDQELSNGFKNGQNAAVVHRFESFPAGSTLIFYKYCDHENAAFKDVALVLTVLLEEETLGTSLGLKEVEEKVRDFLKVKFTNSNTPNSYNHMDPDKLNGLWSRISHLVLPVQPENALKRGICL

[20] = target: Alpha-bungarotoxin (Bungarus multicinctus) (UniProt P60615); assay: compounds binding labelled alpha-BTX control protein – biochemical, small-molecule microarray, Alexa647 label, 635/667 nm fluorescence, artefact control for SMM control protein annotation, profiling panel (AID 1117); details: alpha-BTX-A647 binding fluorescence, higher = more signal
Alpha-bungarotoxin (Bungarus multicinctus), sequence (P60615 whole entry, looked up): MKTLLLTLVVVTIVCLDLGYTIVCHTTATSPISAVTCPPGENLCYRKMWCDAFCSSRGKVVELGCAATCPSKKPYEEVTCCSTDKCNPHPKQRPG

| Compound | composite z-score [1] | composite z-score [2] | composite z-score [3] | z-score [4] | composite z-score [5] | composite z-score [6] | composite z-score [7] | composite z-score [8] | composite z-score [9] | composite z-score [10] | composite z-score [11] | z-score [12] | composite z-score [13] | composite z-score [14] | composite z-score [15] | composite z-score [16] | composite z-score [17] | composite z-score [18] | composite z-score [19] | composite z-score [20] |
| --- | --- | --- | --- | --- | --- | --- | --- | --- | --- | --- | --- | --- | --- | --- | --- | --- | --- | --- | --- | --- |
| COc1ccc([Si](C)(C)[C@H]2[C@H](CC(=O)N3Cc4ccccc4C[C@H]3CO)O[C@@]3(C(=O)N(Cc4cccc(N5C(=O)COc6ccccc65)c4)c4ccccc43)[C@@H]2C)cc1 | 1.18 | -0.225 | -0.261 | -1.72 (inactive) | 0.818 | 0.52 | 1.13 | 1.26 | 1.12 | 1.23 | 0.354 | -3.73 | 0.818 | 0.191 | -0.185 | 0.0094 | 0.0637 | -0.0118 | 0.7 | 1.87 |
| C=CC[C@@H](OC(=O)Nc1ccc(SC)cc1)c1ccc(OCCO)cc1 | 1.28 | 0.271 | 1.29 | -1.83 (inactive) | 0.0292 | -0.381 | -1.4 | -0.805 | -1.42 | -0.148 | -0.318 | 2.1 | -0.952 | -0.0326 | 0.835 | -0.208 | 0.358 | 0.133 | 1.01 | -0.68 |
| COc1ccc([Si](C)(C)[C@H]2[C@H](CC(=O)N(CCO)Cc3ccccc3)O[C@@]3(C(=O)N(Cc4ccc(N5CCOC5=O)cc4)c4ccccc43)[C@@H]2C)cc1 | 0.614 | 0.0402 | 0.32 | -1.56 (inactive) | 0.286 | -0.137 | 0.109 | 0.276 | 0.512 | 0.6 | 0.162 | -2.94 | 0.23 | 0.228 | 0.342 | -0.0944 | 0.493 | 0.473 | 0.639 | 1.02 |
| CC(CO)N1C(=O)[C@@H]2C3C(=O)OCCC/C=C\[C@H]3OC23C=CCN(Cc2ccccc2)C(=O)[C@@H]13 (stereo not given in full) | 0.608 | -0.206 | 0.0202 | -0.992 (inactive) | -0.559 | -0.236 | -0.794 | -0.639 | -0.386 | 1.21 | -0.412 | -0.159 | -0.784 | -0.182 | -0.292 | -0.176 | -0.0769 | -0.036 | -0.307 | -1.53 |
| [N-]=[N+]=NCc1ccccc1C[C@@]1(C(=O)O)N=C(c2ccc(OCCCO)cc2)O[C@@H]1c1ccccc1 | 1.31 | 0.884 | 1.24 | -0.618 (inactive) | -0.0995 | -0.374 | -0.906 | -0.879 | -1.09 | 0.738 | 0.566 | -0.616 | -0.404 | 2.13 | 1.36 | -0.0799 | 0.0469 | 0.767 | 1.75 | 1.09 |
| NCCCCCCNC(=O)[C@@H]1C[C@@H]2C(=O)N[C@@H](Cc3ccccc3)C(=O)N2[C@@H]1c1ccc(O)cc1 | 0.791 | 0.678 | 0.709 | -0.573 (inactive) | 0.25 | 0.717 | 0.0626 | 0.367 | 0.627 | 1.15 | 1.12 | 0.355 | 0.093 | 2 | 1.32 | -0.11 | 0.318 | 0.075 | 0.526 | 1.3 |
| COCCCN1C(=O)[C@@]2(Cc3ccccc31)c1ccccc1C(=O)N(Cc1ccccc1Cl)[C@H]2c1ccc(CO)cc1 | -0.482 | 0.337 | 0.775 | -0.471 (inactive) | -0.129 | -0.542 | -0.406 | -0.397 | -0.685 | 1.04 | -0.199 | -0.326 | -0.222 | -0.217 | -0.12 | 0.0044 | -0.0066 | 0.206 | 0.167 | -0.342 |
| CCOC(=O)C[C@H]1[C@H](OC(=O)c2cc3ccccc3oc2=O)[C@@H](NC(=O)c2ccccc2)c2cc(OCCCO)ccc2N1C(=O)Cc1ccc(OC)cc1 | 0.575 | 0.33 | -0.194 | -1.78 (inactive) | 0.905 | 0.714 | 0.433 | 0.909 | 0.511 | 0.506 | 0.378 | -0.824 | 0.357 | 0.163 | -0.422 | -0.182 | -0.138 | 0.23 | 0.44 | 0.693 |
